{"source": "PubChem BioAssay (NCATS)", "note": "Records with an inconclusive call do not appear. Unmarked numbers belong to inactive results. The source made the active and inactive calls. The call rests on the fitted dose curve; in most records, active means well fitted cell-killing curve with a large enough effect; inconclusive means small, poorly fitted or top-dose-only effect; inactive means flat fitted curve, though single readings scatter. Potency means the concentration at half of the fitted maximal effect."}
{"assay": "qHTS of pediatric cancer cell lines to identify multiple opportunities for drug repurposing: Primary screen for BT-12 cells (AID 1347101); further: nearly all actives have a fitted effect of over 25% in size", "settings": "BT-12 viability, CellTiter-Glo luminescence, 48 h; series mostly up to 57.3 µM; activity change, negative = cytotoxic: at the top concentration", "description": "Drug repurposing or repositioning has been offered as a strategy for drug development in oncology programs. This approach has special potential for childhood cancers and other rare or orphan diseases, where the expected return on new drug development has been a disincentive to pharmaceuticals.\nIn this project we exploit the poly-pharmacology of drugs to discover new indications via phenotypic screening of a panel of 19 well-characterized cell lines derived from solid tumors seen in children and adolescents. The goal is to identify approved drugs with previously unrecognized anticancer properties that has the potential to reveal new mechanisms and biological processes involved in carcinogenesis or drug resistance. We employed a titration-based paradigm (quantitative high-throughput screening or qHTS), where all compounds were tested at multiple concentrations for their effect on cell viability. Concentration-response curves (CRCs) were derived directly from the primary screen, and both potency and efficacy values were used to identify compounds with robust bioactivity profiles. We screened the NIH Chemical Genomics Center (NCGC) Pharmaceutical Collection (NPC) and Mechanism Interrogation Plate (MIPE) small molecule collections of approved and investigational compounds against these cell lines; and measured metabolically active cells after 48 hours of compound treatment as a proxy for cell viability.\nAssay Submitter: Nathalia J. Martinez, National Center for Advancing Translational Sciences, National Institutes of Health, Rockville, MD, USA; email: natalia.martinez@nih.gov\n[1] Shen, M et al. Quantitative high-throughput phenotypic screening of pediatric cancer cell lines identifies multiple opportunities for drug repurposing. Oncotarget 2017 Dec 19;9(4):4758-4772. PMID 29435139.\nThe cells were obtained from University of North Carolina (UNC), Pediatric Preclinical Testing Program (PPT), and Coriell Institute (CI).\nqHTS cell viability assay:\nCells were assayed in growth media at a density of 500-1,000 cells/well. Five microliters of cells were dispensed into 1,536-well, white, solid-bottom, TC-treated plates (Greiner Bio One) using a multidrop dispenser and incubated at 37 degrees C, 5% CO2, under a humidified atmosphere for 5 hours. Twenty-three nanoliters of compounds and controls (neutral control DMSO or positive control bortezomib at final concentration of 2.3 µM) were subsequently transferred by Kalypsys pintool. For primary screens, the MIPE collection was tested at 11-point dilutions (final concentrations range from 0.78 nM to 46 µM) and the NPC collection at 8-point dilutions (final concentrations range from 0.59 nM to 46 µM). Compounds tested in follow-up screens were assayed at 11-point dilutions. Cells were incubated for 48 hours, followed by addition of 3 µL of CellTiter-Glo (Promega). After a 15 min incubation at room temperature, samples were analyzed for luminescence intensity using a ViewLux High-throughput CCD imager equipped with clear filters.", "units": {"activity change, negative = cytotoxic": "%"}}
{"compound": "O=C1c2ccccc2-[n+]2ccc3c([nH]c4ccccc43)c21", "Potency": "6.85 µM (active)"}
{"compound": "CN1C[C@H]2c3ccccc3Oc3ccc(Cl)cc3[C@@H]2C1", "activity change, negative = cytotoxic": -16.2}
{"compound": "CN(C)Cc1cccc(N=C(c2ccccc2)c2c(O)[nH]c3cc(C(=O)N(C)C)ccc23)c1", "Potency": "6.85 µM (active)"}
{"compound": "O=C(OCC#CCSc1nnc(-c2cccc3ccccc23)o1)c1cc2ccccc2s1", "activity change, negative = cytotoxic": -6.91}
{"compound": "O=c1cc(-c2cccc3c2Sc2ccccc2S3)oc(N2CCOCC2)c1", "activity change, negative = cytotoxic": -3.64}
{"compound": "O=C(NC1CCOCC1)c1ccc(-c2cc(-c3cn[nH]c3-c3ccccn3)ccn2)cc1", "activity change, negative = cytotoxic": -3.51}
{"compound": "CC(=O)N(C)C1(c2ccccc2)CCN(CCC[C@]2(c3ccc(Cl)c(Cl)c3)CCCN(C(=O)c3ccccc3)C2)CC1", "Potency": "27.3 µM (active)"}
{"compound": "CC1CCC(C(=O)N(c2cc(C#CC(C)(C)C)sc2C(=O)O)C2CCC(O)CC2)CC1", "note": "(stereo not given)", "activity change, negative = cytotoxic": -12.8}
{"compound": "Cn1cc(C=C2C(=O)Nc3cccnc32)c2ccccc21", "activity change, negative = cytotoxic": 2.34}
{"compound": "COc1cccc(-c2cc(=O)c3ccccc3o2)c1N", "activity change, negative = cytotoxic": 13.8}
{"compound": "c1cc(-c2sc(-c3ccncc3)c(-c3ccncc3)c2-c2ccncc2)ccn1", "activity change, negative = cytotoxic": 6.54}
{"compound": "CCN(CC)CCOc1ccc(C(=C(Cl)c2ccccc2)c2ccccc2)cc1", "activity change, negative = cytotoxic": -8.01}
{"compound": "CN1[C@@H]2CCC[C@@H]1CC(NC(=O)c1nn(C)c3ccccc13)C2", "note": "(stereo not given in full)", "activity change, negative = cytotoxic": -0.683}
{"compound": "C[C@]12CCC3c4ccc(O)cc4CCC3C1CCC2=O", "note": "(stereo not given in full)", "activity change, negative = cytotoxic": -19.8}
{"compound": "COc1ccc(-c2coc3cc(O)ccc3c2=O)cc1", "activity change, negative = cytotoxic": -7.63}
{"compound": "CO[C@H]1C[C@@H]2CC[C@@H](C)[C@@](O)(O2)C(=O)C(=O)N2CCCC[C@@H]2C(=O)O[C@H]([C@H](C)C[C@@H]2CC[C@H](OP(C)(C)=O)[C@H](OC)C2)CC(=O)[C@H](C)C=C(C)[C@@H](O)[C@@H](OC)C(=O)[C@H](C)C[C@H](C)C=CC=CC=C1C", "Potency": "27.3 µM (active)"}
{"compound": "Nc1ncnc2c1ncn2[C@@H]1O[C@H](CO)C[C@@H]1O", "activity change, negative = cytotoxic": -0.611}
{"compound": "CC(=O)O[C@]1(C(C)=O)CC[C@@H]2[C@@H]3C[C@H](C)C4=CC(=O)CC[C@]4(C)[C@H]3CC[C@@]21C", "Potency": "24.3 µM (active)"}
{"compound": "CCOC1OC(=O)C[C@H]1NC(=O)[C@@H]1CCCN1C(=O)[C@@H](NC(=O)c1ccc(N)c(Cl)c1)C(C)(C)C", "note": "(stereo not given in full)", "Potency": "1.37 µM (active)"}
{"compound": "CC(C)(C)OC(=O)N[C@H]1CCCCCC=C[C@@H]2C[C@@]2(C(=O)NS(=O)(=O)C2CC2)NC(=O)[C@@H]2C[C@@H](OC(=O)N3Cc4cccc(F)c4C3)CN2C1=O", "activity change, negative = cytotoxic": -3.28}
{"compound": "CCNc1cc(NC2CCC(O)CC2)nc(Nc2ccc3c(ccn3Cc3ccccc3)c2)n1", "note": "(stereo not given)", "Potency": "27.3 µM (active)"}
{"compound": "CO[C@H]1C=CO[C@@]2(C)Oc3c(C)c(O)c4c(O)c(c5c(c4c3C2=O)NC2(CCN(CC(C)C)CC2)N=5)=NC(=O)C(C)=CC=C[C@H](C)[C@H](O)[C@@H](C)[C@@H](O)[C@@H](C)[C@H](OC(C)=O)[C@H]1C", "activity change, negative = cytotoxic": -18.9}
{"compound": "CCN1CCC[C@H]1CNC(=O)c1cc(S(N)(=O)=O)ccc1OC", "activity change, negative = cytotoxic": 7.77}
{"compound": "CC(C)(C)c1ccc(C(O)CCCN2CCC(C(O)(c3ccccc3)c3ccccc3)CC2)cc1", "note": "(stereo not given)", "activity change, negative = cytotoxic": 1.49}
{"compound": "COc1ccccc1N1CCN(CCCNc2cc(=O)n(C)c(=O)n2C)CC1", "activity change, negative = cytotoxic": 4.51}
{"compound": "CN(C)CCC=C1c2ccccc2COc2ccc(CC(=O)O)cc21", "activity change, negative = cytotoxic": 2.35}
{"compound": "C=C1C(=O)OC(CCCCCCCC)C1C(=O)O", "note": "(stereo not given)", "activity change, negative = cytotoxic": 19.1}
{"compound": "CC(=O)N[C@@H](CS)C(=O)O", "activity change, negative = cytotoxic": 7.96}
{"compound": "CCC(=O)O[C@]1(C(=O)CO)CC[C@H]2[C@@H]3CCC4=CC(=O)CC[C@]4(C)[C@@H]3CC[C@@]21C", "activity change, negative = cytotoxic": -1.66}
{"compound": "CC(C)(C(=O)NCC(F)(F)C(F)(F)F)C(=O)N[C@@H]1C(=O)Nc2ccccc2-c2ccccc21", "Potency": "1.09 µM (active)"}
{"compound": "CNC(=O)c1ccccc1Sc1ccc2c(C=Cc3ccccn3)n[nH]c2c1", "Potency": "19.3 µM (active)"}
{"compound": "C[N+](C)(C)CC(=O)O", "activity change, negative = cytotoxic": 7.98}
{"compound": "O=c1c(-c2ccc(O)cc2)coc2cc(O)ccc12", "activity change, negative = cytotoxic": 9.3}
{"compound": "CCN(CC)CCOC(=O)c1ccc(N)cc1", "activity change, negative = cytotoxic": 11.6}
{"compound": "NC[C@@H]1O[C@@H](O[C@H]2[C@@H](O)[C@H](O[C@@H]3[C@@H](O)[C@@H](N)C[C@H](N)[C@H]3O[C@H]3O[C@H](CN)[C@@H](O)[C@@H](O)[C@H]3N)O[C@H]2CO)[C@H](N)[C@@H](O)[C@@H]1O", "activity change, negative = cytotoxic": 9.8}
{"compound": "NCCS", "activity change, negative = cytotoxic": 13}
{"compound": "N#CC(=C(N)Sc1ccccc1N)C(C#N)=C(N)Sc1ccccc1N", "Potency": "13.7 µM (active)"}
{"compound": "OC[C@@H](O)[C@H](O)[C@H](O)[C@@H](O)CO", "Potency": "inactive"}
{"compound": "Cc1cnc(C(=O)O)c[n+]1[O-]", "activity change, negative = cytotoxic": 6.37}
{"compound": "CCN(CC)CCNC(=O)c1ccc(N)cc1", "activity change, negative = cytotoxic": 7.91}
